Drawing on PubChem BioAssay AID602127 (Broad Institute, 2011), this text covers outcome for one compound.

For the experiment, the target named is Cyclin-dependent kinase 2 (Homo sapiens) (UniProt P24941). The experiment in a line: CDK2 kinase inhibitors, off-target check, dose response, selectivity assay for Dyrk1A inhibitor project, biochemical, cherry-picked samples (AID 602127).

Structures are written as SMILES. Results with a measured potency or affinity are listed apart. The source made the active and inactive calls.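 Rule for the calls: active = every repeat test judged active, meaning a falling signal with potency within twice the top valid dose; inconclusive = repeat tests disagree on the call; inactive = every repeat test inactive, including signal moving upward.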

Consider `COc1ccc2c(c1)[nH]c1c(C)nccc12`, for which the compound was classed as inactive.
